From PubChem BioAssay (NCI)
The panel holds about 83,000 compounds, 20% with a hit somewhere; the sample as a whole holds those more often.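 The test compound was applied at a single concentration to cells in 96-well plates for 48 hours, and percent growth was recorded.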 Activity calls are given as the source filed them.

These molecules were tested on HL-60(TB) leukemia (assay: NCI-60 one-dose screen, 48 h (100 = growth as untreated, 0 = no growth, -100 = all killed)). Settings: 10 µM unless noted.
Description: Growth inhibition of the HL-60(TB) human tumor cell line is measured as a screen for anti-cancer activity. Cells are grown in 96 well plates and exposed to the test compound for 48 hours. Compounds are tested at a single concentration, which is 10^-5 M for most compounds. The reported endpoint is percent growth (GI% or GIPRCNT), where numbers from 0 - 100% represent growth inhibition, and numbers from -100% - 0 represent cell death. For example, a value of 40 represents 60% growth inhibition. A value of 0 means no net growth occurred over the course of the experiment. A value of -40 indicates 40% of cells at the beginning of the experiment died by the end of the experiment. A value of -100 means all cells are dead at the end of the experiment.
NCI-60 Human Tumor Cell Lines Screen was performed using the standard one-dose NCI protocol, which is described in more detail at https://dtp.cancer.gov/discovery_development/nci-60/default.htm.
Compounds with GIPRCNT values below 10 were considered active. Activity score was based on GIPRCNT using the following formula: […]
Score is 0 for GIPRCNT values of 100 or above, 50 for GIPRCNT values of 0, and 100 for GIPRCNT values of -100.

SMILES | growth
C/C(CCC(=O)O)=N/Nc1ccc([N+](=O)[O-])cc1 | 31.9% (inactive)
O=C1CC(C(F)(F)F)=NN1C(=O)c1nn(-c2ccc(Cl)cc2)cc1O | 105% (inactive)
CC[C@H](C)[C@@H]1NC(=O)[C@H](Cc2ccc(O)cc2)N(C)C(=O)[C@H](Cc2ccccc2)NC(=O)CN(C)C(=O)[C@@H]2CCCN2C(=O)[C@@H](Cc2ccccc2)N(C)C(=O)[C@H](CC(C)C)NC1=O | -24% (active)
N/C(=N\O)c1ccncc1 | 102% (inactive)
OC(CN1CCCC2CCCCC21)c1cc2ccccc2c2ccccc12 (stereo not given) | 84.9% (inactive)
CC1=C(SCCC(=O)OC(C[Se]C2=C(C)C(=O)c3ccccc3C2=O)C(=O)NC(C)(C)C)C(=O)c2ccccc2C1=O (stereo not given) | 8.81% (active)
Cc1ccc2nc(NC(=O)CSc3nc(-c4ccccc4)c(C#N)c(=O)n3Cc3ccccc3)sc2c1 | 100% (inactive)
O=C1C=CC(=CC=C2C=CN(CCCCCCCCCCCO)C=C2)C=C1 | 4.05% (active)
O=C1CCCCC1(c1ccccc1)c1ccccc1 | 106% (inactive)
O=C(O)c1cc(C(F)(F)F)cc(C(F)(F)F)c1 | 88.2% (inactive)
CCCCCCN1C(=O)/C(=c2\sc3n(c2=O)C2C(NN=3)N(CC)C(=O)N2CC)c2ccccc21 (stereo not given) | 42.2% (inactive)
[O-][n+]1c(Cl)cc(Cl)c2ccccc21 | 84.9% (inactive)
O=C(NCCNc1nccc(-n2ccc3cccnc32)n1)c1ccc(C(F)(F)F)cc1 | 107% (inactive)
Clc1ccc(-c2nc(-c3c[nH]c4ncccc34)cs2)cc1 | 87.4% [100 µM] (inactive)
NC1=CSC2=N/C(=C\c3ccc(Cl)cc3)C(=O)N12 | 39.9% (inactive)
COc1ccc2c(c1)O/C(=C\c1cccc(OCC(=O)Nc3nc4ccccc4s3)c1)C2=O | 40.7% (inactive)
CN1CCN(c2ccc(-c3cc4c(Nc5ccc(F)c(Cl)c5)ncnn4c3)cc2)CC1 | 1.68% (active)
CC1SC(c2ccccc2O)N(NC(=O)CCC(=O)c2nc3ncccc3[nH]2)C1=O (stereo not given) | 101% (inactive)
O=S(=O)(Nc1ccc(Br)cc1)c1ccc(-c2cnc(C3CC3)o2)cc1 | -36% (active)
CCOC(=O)Cc1cnc(N/N=C(\C)c2cc3ccccc3o2)s1 | 65.2% (inactive)

SMILES | growth
Oc1ccc(CN2CCC(N3CCOCC3)CC2)c2cccnc12 | 34.4% (inactive)
CCOC(=O)C1=C(Nc2ccc(OC)cc2)C(N)=NC1=N | 3.35% (active)
COc1ccc(/C=N/NC(=O)c2ccc(S(C)(=O)=O)cc2)cc1OC | 54.1% (inactive)
COc1ccc(-c2cnc(-c3ccc(Cl)cc3)[nH]2)cc1OC | 91.2% (inactive)
COc1ccc(/C=C2\COc3ccc(O)c(O)c3C2=O)c(OC)c1OC | -28.8% (active)
CCOC(=O)/C=C1\SC(=Nc2ccc(C#N)cc2)N(CCN2C(=O)/C(=C/C(=O)OCC)SC2=Nc2ccc(C#N)cc2)C1=O | 55.5% (inactive)
COC(=O)C(C(C[N+](=O)[O-])c1ccccc1)=P(c1ccccc1)(c1ccccc1)c1ccccc1 (stereo not given) | 80.5% (inactive)
Cc1cc(NCc2cc(Nc3ccnc4cc(Cl)ccc34)ccc2F)nc(Cl)n1 | 22.9% (inactive)
C=C1C(=O)O[C@H]2[C@H]1CC/C(COC(=O)n1ccnc1C)=C\CC[C@@]1(C)O[C@@H]21 | 83.2% (inactive)
Cc1cc(C)c2nc(C)c(C)[n+]([O-])c2c1 | 85.7% (inactive)
CC(/C=C/C=C(\C)[C@H](O)[C@H](C)C(=O)O[C@H]1C[C@H](C)C=C2C=C[C@@]3(C)O[C@@H](O)CC(=O)[C@]3(C)[C@H]21)=C\C=C\C(=O)O | 34% (inactive)
Fc1cc(-c2nnc3sc(-c4ccc(Cl)cc4Cl)nn23)c(Cl)cc1Cl | 161% (inactive)
COC1/C=C/OC2(C)Oc3c(C)c(O)c4c(O)c(c(/C=N/N(c5ccccc5)c5ccccc5)c(O)c4c3C2=O)NC(=O)C(C)=C/C=C/C(C)C(O)C(C)C(O)C(C)C(OC(C)=O)C1C (stereo not given) | 53.1% (inactive)
CCN(CC)CCCC(Cc1ccccc1)Nc1c2ccc(Cl)cc2nc2ccc(OC)cc12 (stereo not given) | 19.5% (inactive)
CC1Cc2ccccc2N1NC(=O)c1ccc(Cl)c(S(N)(=O)=O)c1 (stereo not given) | 92.3% (inactive)
COc1ccc(Nc2nc(NCCNc3ccnc4cc(Cl)ccc34)nc(N3CCOCC3)n2)cc1 | 22.8% (inactive)
CC([C@H]1CCC2C3CCC4C(=O)C(NC=O)=CC[C@]4(C)C3CC[C@@]21C)N(C)C (stereo not given in full) | 1.54% (active)
C#CC[C@@H]1C[C@]2(C)[C@H]3CC=C4[C@H]5[C@@H](C)[C@H](C)CC[C@]5(C(=O)NCCCCCCCCN)CC[C@@]4(C)[C@]3(C)CC[C@H]2C(C)(C)[C@H]1OC(C)=O | -15.1% (active)
Cc1cn2c(/C=C3/C(=O)Nc4c3ccc3ccccc43)c(C(F)(F)F)nc2s1 | 1.47% (active)
C[n+]1cc2cc(C(N)=O)[nH]c3c(=N)c(Cl)c(N)c1c23 | 78.8% (inactive)
